According to PubChem BioAssay AID1159580 (chemical genetic matrix, 2015):
About 2,000 (36%) of roughly 5,500 compounds were called active. Roughly 18% stayed inconclusive and do not appear here. Rule as the data show it: active = normalized growth mostly below about 0.91 (no sharp cut-off); inconclusive = no clear call, values can overlap the other calls; inactive = mostly above about 0.92. The list shows a part of the results.

Assay: chemical genetic growth profiling, strain panel (AID 1159580);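 also: tested at 20 µM; growth read once vehicle control cultures reached saturation at 30 °C; 1 = growth at the plate median or of vehicle wells; lower values mean less growth of the strain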
Conditions: growth OD
[1] = S. cerevisiae deletion strains, locus YJL187C, strain SWE1, hits give low values

Measured: normalized growth

CCCc1cc(Br)c(-n2cccc2)c(Br)c1
inactive: S. cerevisiae deletion strains, locus YAL013W, strain DEP1, hits give low values 0.998 | S. cerevisiae deletion strains, locus YBR229C, strain ROT2, hits give low values 0.993 | S. cerevisiae deletion strains, locus YDL101C, strain DUN1, hits give low values 1.01 | S. cerevisiae deletion strains, locus YDR150W, strain NUM1, hits give low values 1.01 | S. cerevisiae deletion strains, locus YEL061C, strain CIN8, hits give low values 1.02 | S. cerevisiae deletion strains, locus YGR078C, strain PAC10, hits give low values 0.997 | S. cerevisiae deletion strains, locus YHR030C, strain SLT2, hits give low values 1.08 | S. cerevisiae deletion strains, locus YHR087W, strain rtc3, hits give low values 0.994 | [1] 0.992 | S. cerevisiae deletion strains, locus YJR043C, strain POL32, hits give low values 1.02 | S. cerevisiae deletion strains, locus YJR075W, strain HOC1, hits give low values 0.994 | S. cerevisiae deletion strains, locus YLR039C, strain RIC1, hits give low values 1.09 | S. cerevisiae deletion strains, locus YLR058C, strain SHM2 (second series), hits give low values 0.998 | S. cerevisiae deletion strains, locus YLR085C, strain ARP6, hits give low values 1.08 | S. cerevisiae deletion strains, locus YLR262C, strain YPT6, hits give low values 1.05 | S. cerevisiae deletion strains, locus YML094W, strain GIM5, hits give low values 1.01 | S. cerevisiae deletion strains, locus YMR219W, strain ESC1, hits give low values 0.994 | S. cerevisiae deletion strains, locus YMR263W, strain SAP30, hits give low values 0.938 | S. cerevisiae deletion strains, locus YNL153C, strain GIM3, hits give low values 1.01 | S. cerevisiae deletion strains, locus YNL298W, strain CLA4 (second series), hits give low values 1.06 | S. cerevisiae deletion strains, locus YNL322C, strain KRE1, hits give low values 0.997 | S. cerevisiae deletion strains, locus YNR030W, strain Alg12, hits give low values 1.01 | S. cerevisiae deletion strains, locus YOL006C, strain TOP1, hits give low values 1.04 | S. cerevisiae deletion strains, locus YPL055C, strain LGE1, hits give low values 1.13 | S. cerevisiae deletion strains, locus YPL241C, strain CIN2, hits give low values 1.02 | S. cerevisiae deletion strains, locus YPR135W, strain CTF4, hits give low values 1.05 | S. cerevisiae strains, strain wild type, hits give low values 1.03

COc1cccc(/C=C/C(=O)O)c1C(C)C
inactive: S. cerevisiae deletion strains, locus YAL021C, strain ccr4, hits give low values 0.952 | S. cerevisiae deletion strains, locus YAL026C, strain drs2, hits give low values 0.983 | S. cerevisiae deletion strains, locus YAL030W, strain snc1, hits give low values 0.978 | S. cerevisiae deletion strains, locus YBL061C, strain skt5, hits give low values 0.973 | S. cerevisiae deletion strains, locus YBR009C, strain hhf1, hits give low values 1.01 | S. cerevisiae deletion strains, locus YBR023C, strain chs3, hits give low values 0.973 | S. cerevisiae deletion strains, locus YBR171W, strain sec66, hits give low values 0.969 | S. cerevisiae deletion strains, locus YBR231C, strain swc5, hits give low values 0.976 | S. cerevisiae deletion strains, locus YBR279W, strain paf1, hits give low values 0.995 | S. cerevisiae deletion strains, locus YCL011C, strain gbp2, hits give low values 0.999 | S. cerevisiae deletion strains, locus YCL016C, strain dcc1, hits give low values 0.982 | S. cerevisiae deletion strains, locus YCL069W, strain vba3, hits give low values 0.982 | S. cerevisiae deletion strains, locus YCR088W, strain abp1, hits give low values 0.977 | S. cerevisiae deletion strains, locus YDL005C, strain med2, hits give low values 0.96 | S. cerevisiae deletion strains, locus YDL040C, strain nat1, hits give low values 0.988 | S. cerevisiae deletion strains, locus YDR001C, strain nth1, hits give low values 0.983 | S. cerevisiae deletion strains, locus YDR069C, strain doa4, hits give low values 0.97 | S. cerevisiae deletion strains, locus YDR137W, strain rgp1, hits give low values 0.992 | S. cerevisiae deletion strains, locus YDR159W, strain sac3, hits give low values 0.917 | S. cerevisiae deletion strains, locus YDR195W, strain ref2 0.96 | S. cerevisiae deletion strains, locus YDR297W, strain sur2, hits give low values 0.973 | S. cerevisiae deletion strains, locus YDR334W, strain swr1, hits give low values 0.983 | S. cerevisiae deletion strains, locus YDR335W, strain msn5, hits give low values 0.994 | S. cerevisiae deletion strains, locus YDR392W, strain spt3, hits give low values 0.961 | S. cerevisiae deletion strains, locus YEL003W, strain gim4, hits give low values 0.994 | S. cerevisiae deletion strains, locus YEL037C, strain rad23, hits give low values 0.985 | S. cerevisiae deletion strains, locus YEL061C, strain CIN8 (second series), hits give low values 1 | S. cerevisiae deletion strains, locus YER015W, strain faa2, hits give low values 0.977 | S. cerevisiae deletion strains, locus YER016W, strain bim1, hits give low values 0.981 | S. cerevisiae deletion strains, locus YER111C, strain swi4, hits give low values 0.976 | S. cerevisiae deletion strains, locus YER155C, strain BEM2 (second series), hits give low values 0.967 | S. cerevisiae deletion strains, locus YFR010W, strain ubp6, hits give low values 0.99 | S. cerevisiae deletion strains, locus YGL167C, strain pmr1, hits give low values 0.978 | S. cerevisiae deletion strains, locus YGL173C, strain kem1, hits give low values 0.991 | S. cerevisiae deletion strains, locus YGL227W, strain vid30, hits give low values 0.985 | S. cerevisiae deletion strains, locus YGL240W, strain doc1, hits give low values 0.984 | S. cerevisiae deletion strains, locus YGL253W, strain hxk2, hits give low values 0.98 | S. cerevisiae deletion strains, locus YHR013C, strain ard1, hits give low values 0.957 | S. cerevisiae deletion strains, locus YHR027C, strain rpn1, hits give low values 0.995 | S. cerevisiae deletion strains, locus YHR142W, strain chs7, hits give low values 0.996 | S. cerevisiae deletion strains, locus YJL092W, strain hpr5, hits give low values 0.983 | S. cerevisiae deletion strains, locus YJL095W, strain BCK1 (second series), hits give low values 0.974 | S. cerevisiae deletion strains, locus YJL115W, strain asf1, hits give low values 0.972 | S. cerevisiae deletion strains, locus YJL129C, strain trk1, hits give low values 0.973 | S. cerevisiae deletion strains, locus YJL154C, strain vps35, hits give low values 0.983 | S. cerevisiae deletion strains, locus YJL164C, strain tpk1, hits give low values 0.985 | S. cerevisiae deletion strains, locus YJL166W, strain qcr8, hits give low values 0.982 | [1] 0.998 | S. cerevisiae deletion strains, locus YKL160W, strain elf1, hits give low values 0.987 | S. cerevisiae deletion strains, locus YKR026C, strain gcn3, hits give low values 0.982 | S. cerevisiae deletion strains, locus YKR091W, strain srl3, hits give low values 0.999 | S. cerevisiae deletion strains, locus YLL001W, strain dnm1, hits give low values 0.988 | S. cerevisiae deletion strains, locus YLL026W, hits give low values 0.972 | S. cerevisiae deletion strains, locus YLL041C, strain sdh2, hits give low values 0.971 | S. cerevisiae deletion strains, locus YLR027C, strain aat2, hits give low values 0.989 | S. cerevisiae deletion strains, locus YLR221C, strain rsa3, hits give low values 0.999 | S. cerevisiae deletion strains, locus YLR258W, strain gsy2, hits give low values 0.986 | S. cerevisiae deletion strains, locus YLR262C, strain YPT6 (second series), hits give low values 1.03 | S. cerevisiae deletion strains, locus YLR320W, strain mms22, hits give low values 0.975 | S. cerevisiae deletion strains, locus YLR342W, strain FKS1, hits give low values 0.982 | S. cerevisiae deletion strains, locus YLR357W, strain rsc2, hits give low values 0.945 | S. cerevisiae deletion strains, locus YLR370C, strain arc18, hits give low values 0.993 | S. cerevisiae deletion strains, locus YLR384C, strain iki3, hits give low values 0.989 | S. cerevisiae deletion strains, locus YML120C, strain ndi1, hits give low values 0.979 | S. cerevisiae deletion strains, locus YMR058W, strain fet3, hits give low values 0.976 | S. cerevisiae deletion strains, locus YMR125W, strain sto1, hits give low values 0.988 | S. cerevisiae deletion strains, locus YMR129W, hits give low values 0.99 | S. cerevisiae deletion strains, locus YMR205C, strain PFK2, hits give low values 0.937 | S. cerevisiae deletion strains, locus YMR231W, strain pep5, hits give low values 0.977 | S. cerevisiae deletion strains, locus YNL071W, strain lat1, hits give low values 0.982 | S. cerevisiae deletion strains, locus YNL209W, strain ssb2, hits give low values 1.01 | S. cerevisiae deletion strains, locus YNL248C, strain rpa49, hits give low values 0.988 | S. cerevisiae deletion strains, locus YNL322C, strain KRE1 (second series), hits give low values 0.951 | S. cerevisiae deletion strains, locus YNR049C, strain mso1, hits give low values 0.967 | S. cerevisiae deletion strains, locus YOR001W, strain rrp6, hits give low values 0.998 | S. cerevisiae deletion strains, locus YOR070C, strain gyp1, hits give low values 0.999 | S. cerevisiae deletion strains, locus YOR080W, strain dia2, hits give low values 0.994 | S. cerevisiae deletion strains, locus YOR083W, strain WHI5, hits give low values 0.981 | S. cerevisiae deletion strains, locus YOR106W, strain vam3, hits give low values 1.01 | S. cerevisiae deletion strains, locus YOR265W, strain rbl2, hits give low values 0.973 | S. cerevisiae deletion strains, locus YOR270C, strain vph1, hits give low values 1.02 | S. cerevisiae deletion strains, locus YOR290C, strain snf2, hits give low values 0.98 | S. cerevisiae deletion strains, locus YPL051W, strain arl3, hits give low values 0.996 | S. cerevisiae deletion strains, locus YPL078C, strain atp4, hits give low values 1.01 | S. cerevisiae deletion strains, locus YPL106C, strain sse1, hits give low values 0.929 | S. cerevisiae deletion strains, locus YPL240C, strain hsp82, hits give low values 0.976
